The text below walks through data of PubChem BioAssay (NCI).

Some test systems named below: NCI-H23 lung; NCI-H226 lung; NCI-H322M lung; HOP-62 NSCLC; NCI-H460 lung; HOP-92 NSCLC; NCI-H522 lung; A549/ATCC NSCLC; 786-0 renal; COLO 205 colon; DU-145 prostate; K-562 leukemia; MALME-3M melanoma; MDA-MB-231 breast; RXF 393 renal; SF-268 CNS; SF-295 CNS; SF-539 CNS; UACC-257 melanoma; M14 melanoma.
Common to all, as to assay: NCI-60 one-dose screen, 48 h (100 = growth as untreated, 0 = no growth, -100 = all killed)
What all share (details): 10 µM unless noted

Compounds without any hit were thinned out: in the full panel of roughly 83,000, 20% have a hit.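 A percent growth of 40 corresponds to 60% growth inhibition; 0 means no net growth; -100 means all cells died. Active threshold: below 10.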 Unmarked numbers belong to inactive results. The source made the active and inactive calls.

On to `Cn1cc(-c2csc(-c3cn(CCN)c4ccc(F)cc34)n2)c2cccnc21`, for which the growth was 72.4% in the test with NCI-H23 lung; 80.2% in the test with NCI-H226 lung; 73% in the test with NCI-H322M lung; 64.7% with HOP-62 NSCLC; 23.4% in the test on NCI-H460 lung; 48.5% in the test with HOP-92 NSCLC. Moreover, the growth in the test on NCI-H522 lung was 81.2%; with A549/ATCC NSCLC it was 42%; with 786-0 renal, 79.4%; with COLO 205 colon, 67.1%; in the test with DU-145 prostate, 68.5%; with K-562 leukemia it was 11.4%. In addition, the growth in the test on MALME-3M melanoma is 87.4%; in the test on MDA-MB-231 breast, 59.9%; with RXF 393 renal, 82.6%; in the test with SF-268 CNS it was 85.9%; with SF-295 CNS, 92.4%; in the test with SF-539 CNS, 80.1%. The results for the growth with UACC-257 melanoma and in the test on M14 melanoma were 100% and 81.4%, respectively.
Take `CC(=O)OC[C@]12CC[C@@H](/C(C)=N/O)[C@@H]1[C@H]1CC[C@@H]3[C@@]4(C)CCCNC(C)(C)[C@@H]4CC[C@@]3(C)[C@]1(C)CC2`: the growth was 86.2% in the test on NCI-H23 lung; 88.5% with NCI-H226 lung; 90.7% in the test on NCI-H322M lung; 85.2% with HOP-62 NSCLC; 84.5% in the test on NCI-H460 lung; 66.9% with HOP-92 NSCLC. Moreover, the growth in the test on NCI-H522 lung is 83.8%; with A549/ATCC NSCLC it was 64.6%; in the test on 786-0 renal it was 73.5%; with COLO 205 colon, 75.8%; in the test with DU-145 prostate it was 77.3%; in the test with K-562 leukemia it was 41.3%. Further, the growth with MALME-3M melanoma was 89.2%; with MDA-MB-231 breast, 82.7%; with RXF 393 renal it was 71.2%; with SF-268 CNS, 62.8%; with SF-295 CNS it was 84.5%; in the test with SF-539 CNS, 79.5%. Further, the growth is 81.4% in the test with UACC-257 melanoma and 78.1% with M14 melanoma.
As to `CCOC(=O)N1CCN(CCCCOc2ccc(C(C)(C)CC)cc2)CC1`, the growth in the test with NCI-H23 lung is 89.4%; in the test on NCI-H226 lung, 88.5%; with NCI-H322M lung, 113%; in the test on HOP-62 NSCLC it was 100%; in the test with NCI-H460 lung it was 105%; in the test with HOP-92 NSCLC, 86.3%. Moreover, the growth with NCI-H522 lung is 77.8%; in the test on A549/ATCC NSCLC, 95.7%; in the test with 786-0 renal it was 99.7%; with COLO 205 colon, 105%; with DU-145 prostate, 104%; in the test on K-562 leukemia, 68.1%. In addition, the growth is 92.3% in the test with MALME-3M melanoma; 102% in the test with MDA-MB-231 breast; 111% in the test with RXF 393 renal; 105% with SF-268 CNS; 98.4% in the test with SF-295 CNS; 104% in the test with SF-539 CNS. Besides, the growth with UACC-257 melanoma was 94%; with M14 melanoma, 87.9%.
For the compound `CCCCC[C@H]1CC=C2C(=O)C=C[C@@H]2CC=CCCCC(=O)O[C@@H](CCCCC)CC=C2C(=O)C=C[C@@H]2CC=CCCCC(=O)O[C@@H](CCCCC)CC=C2C(=O)C=C[C@@H]2CC=CCCCC(=O)O1`, the growth in the test with NCI-H23 lung was -16.4% [8.75 µM] (active); in the test with NCI-H226 lung, 6.47% [8.75 µM] (active); with NCI-H322M lung, 17.9% [8.75 µM]; with HOP-62 NSCLC, -10.6% [8.75 µM] (active); with NCI-H460 lung, 0.981% [8.75 µM] (active); with HOP-92 NSCLC, -47.7% [8.75 µM] (active). The growth with NCI-H522 lung is -48.5% [8.75 µM] (active); in the test with A549/ATCC NSCLC, -29.7% [8.75 µM] (active); in the test with 786-0 renal, -48.7% [8.75 µM] (active); in the test with COLO 205 colon it was -30.7% [8.75 µM] (active); in the test on DU-145 prostate it was 10.6% [8.75 µM]; in the test on K-562 leukemia, 5.31% [8.75 µM] (active). Further, the growth in the test on MALME-3M melanoma was -14.3% [8.75 µM] (active); with MDA-MB-231 breast, -37.2% [8.75 µM] (active); in the test on RXF 393 renal, -65.4% [8.75 µM] (active); in the test on SF-268 CNS, 14.4% [8.75 µM]; in the test on SF-295 CNS, 2.07% [8.75 µM] (active); in the test on SF-539 CNS, -8.63% [8.75 µM] (active). Besides, the growth was -3.87% [8.75 µM] (active) in the test on UACC-257 melanoma and -26.3% [8.75 µM] (active) in the test on M14 melanoma.
Regarding `COc1ccc(C2C(C#N)=C(N)Oc3c2sc2c(F)cccc32)cc1` (stereo not given), the growth was 34.6% in the test with NCI-H23 lung; 76% in the test with NCI-H226 lung; 50% in the test on NCI-H322M lung; 22.9% in the test on HOP-62 NSCLC; 11.6% with NCI-H460 lung; 41.7% in the test on HOP-92 NSCLC. The growth is 6.47% (active) in the test with NCI-H522 lung; 36.7% with A549/ATCC NSCLC; 29.4% in the test on 786-0 renal; 5.98% (active) with COLO 205 colon; 17.3% in the test on DU-145 prostate; 9.11% (active) with K-562 leukemia. The growth in the test with MALME-3M melanoma is 65.4%; in the test with MDA-MB-231 breast, 41%; with RXF 393 renal, -8.26% (active); with SF-268 CNS, 42.6%; in the test with SF-295 CNS, 20.2%; in the test with SF-539 CNS, 1.03% (active). Besides, the growth in the test on UACC-257 melanoma is 64.9%; with M14 melanoma, -15.6% (active).
Consider `CC1(C)NCCC[C@]2(C)[C@H]3CC[C@@H]4[C@H]5[C@H](C(=O)/C=C/c6ccccn6)CC[C@]5(CO)CC[C@@]4(C)[C@]3(C)CC[C@@H]12`, for which the growth is 72.9% with NCI-H23 lung; 85.5% with NCI-H226 lung; 86.4% with NCI-H322M lung; 77% with HOP-62 NSCLC; 25.1% in the test with NCI-H460 lung; 35.6% in the test on HOP-92 NSCLC. The growth in the test on NCI-H522 lung was 54.4%; in the test with A549/ATCC NSCLC, 36.9%; in the test on 786-0 renal, 85.4%; in the test on COLO 205 colon it was -74.3% (active); in the test on DU-145 prostate, 67.7%; in the test with K-562 leukemia it was -2.17% (active). In addition, the growth in the test on MALME-3M melanoma was 73.6%; with MDA-MB-231 breast, 71.1%; in the test on RXF 393 renal, 56.7%; in the test with SF-268 CNS it was 78.7%; with SF-295 CNS it was 88.8%; with SF-539 CNS, 86.1%. The growth in the test on UACC-257 melanoma is 64%; with M14 melanoma, 61.1%.
For the compound `COc1ccc2c(c1)c(-c1nc(-c3cn(C)c4ncccc34)cs1)cn2CCN`, the growth was 81.2% with NCI-H23 lung; 84.2% in the test with NCI-H226 lung; 77.2% with NCI-H322M lung; 77.1% with HOP-62 NSCLC; 31.7% in the test with NCI-H460 lung; 57.8% in the test with HOP-92 NSCLC. In addition, the growth in the test with NCI-H522 lung was 93%; in the test with A549/ATCC NSCLC, 45.7%; in the test with 786-0 renal it was 94.4%; in the test on COLO 205 colon it was 77%; in the test with DU-145 prostate it was 69.6%; in the test on K-562 leukemia it was 68.6%. The growth with MALME-3M melanoma is 105%; in the test on MDA-MB-231 breast it was 63.3%; with RXF 393 renal, 96.1%; in the test on SF-268 CNS, 95.8%; with SF-295 CNS it was 99.1%; with SF-539 CNS, 89.1%. The growth is 98.3% in the test with UACC-257 melanoma and 97.3% with M14 melanoma.
